{"source": "PubChem BioAssay AID624141", "about": "(Broad Institute, 2012)", "note": "About 260 (1.5%) of roughly 17,000 compounds were called active.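 The calls were made as follows: active = spot fluorescence over background with P-value below 7% in all four replicate spots, showing protein binding; inactive = the rest.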 The full list was thinned out, with actives kept by preference."}
{"target": "Myc proto-oncogene protein (Homo sapiens) (UniProt P01106)", "sequence (P01106 whole entry, looked up)": "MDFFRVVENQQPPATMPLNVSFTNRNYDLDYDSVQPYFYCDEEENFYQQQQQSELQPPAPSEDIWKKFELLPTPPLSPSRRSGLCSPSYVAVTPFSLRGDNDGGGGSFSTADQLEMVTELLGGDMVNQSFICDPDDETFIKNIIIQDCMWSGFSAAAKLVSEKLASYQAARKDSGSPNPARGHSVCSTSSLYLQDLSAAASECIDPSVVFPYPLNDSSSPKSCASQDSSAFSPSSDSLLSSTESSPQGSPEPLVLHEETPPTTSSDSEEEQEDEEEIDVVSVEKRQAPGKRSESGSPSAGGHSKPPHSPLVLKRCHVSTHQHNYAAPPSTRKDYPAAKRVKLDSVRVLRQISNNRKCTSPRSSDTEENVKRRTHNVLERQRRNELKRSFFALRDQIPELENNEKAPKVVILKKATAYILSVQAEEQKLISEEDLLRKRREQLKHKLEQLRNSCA", "test": "binders of human c-Myc, primary screen, biochemical, small molecule microarray, anti-His fluorescence (AID 624141)", "conditions": "His-c-Myc binding"}
{"smiles": "c1cncc(CNCCc2c[nH]c3ccccc23)c1", "outcome": "active"}
{"smiles": "c1ccc(CCCCN2CCC(c3ccccc3)CC2)cc1", "outcome": "inactive"}
{"smiles": "COc1ccc2[nH]cc(CCNCc3ccc(Br)cc3)c2c1", "outcome": "inactive"}
{"smiles": "CN[C@@H]1C[C@H]2O[C@@](C)([C@@H]1OC)n1c3ccccc3c3c4c(c5c6ccccc6n2c5c31)C(=O)NC4", "outcome": "inactive"}
{"smiles": "C[C@H](CO)N1C[C@H](C)[C@H](CN(C)C(=O)Oc2ccc3ccccc3c2)OCc2cnnn2CCCC1=O", "outcome": "inactive"}
